Sampled rows, rich in hits. Any-hit rate of the full collection: about 2.3%.
HSP90 inh: HSP90 inhibitors, primary screen, cell lysate, luminescence | Heat shock protein HSP 90 (rabbit reticulocyte lysate; luciferase refolding) | Rabbit reticulocyte lysate, luciferase refolding luminescence, 3 h | inhibition, % at 5.6 µM | 0.91% of 290,000 active;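 active means inhibition above the screen-wide mean plus 3 SD, computed separately per campaign, cut at about 16% in these data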;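 further: 0% = DMSO wells and 100% = 60 µM geldanamycin wells; inhibitors lower the luminescence because luciferase stays unfolded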
SENP8 block-1: human SENP8 protease inhibitors, primary screen, biochemical, fluorescence, Nedd8 protein substrate, uHTS. inhibition, % at 20 µM. 0.64% of 360,000 active. AID 602440, 2012. recombinant SENP8; in the data active means inhibition mostly above about 40%, no sharp cut-off; inactive means mostly below about 27%
Target sequence (Q96LD8 whole entry, looked up): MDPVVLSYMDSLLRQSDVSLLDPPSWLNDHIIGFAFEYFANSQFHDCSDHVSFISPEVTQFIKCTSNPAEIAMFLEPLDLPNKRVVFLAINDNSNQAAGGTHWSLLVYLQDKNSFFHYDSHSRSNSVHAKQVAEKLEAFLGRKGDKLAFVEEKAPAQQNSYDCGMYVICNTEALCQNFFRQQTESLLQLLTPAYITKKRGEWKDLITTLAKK
LGR2 inh: inhibitors of bursicon-induced LGR2 CRE-luciferase signal, primary screen, cell-based, HEK293, CRE-luciferase reporter, bursicon stimulation; Drosophila bursicon receptor LGR2 (rickets); bursicon-stimulated, 4 h; inhibition, % at 9.99 µM; 0.35% of 380,000 active;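 active means drop in luminescence signal, shown as inhibition above about 50% in the replicate tests, limit read from the data, passing the limit was not always enough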;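 further: agonist challenge used bursicon conditioned medium at about half maximal strength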
SENP6 inh: SENP6 protease inhibitors, primary screen, biochemical, luminescence, uHTS; Sentrin-specific protease 6 (Homo sapiens), Q9GZR1; 1.8% of 330,000 active; inhibition, % at 10 µM; AID 2599, 2010; Recombinant SENP6 catalytic domain, aminoluciferin luminescence;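 active means inhibition above about 50% at the single tested dose, limit read from the data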;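 further: plate controls were DMSO wells with enzyme for no effect and DMSO wells lacking enzyme for full effect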
SENP7 inh: SENP7 protease inhibitors, primary screen, biochemical, luminescence, uHTS; Sentrin-specific protease 7 (Homo sapiens), Q9BQF6; recombinant SENP7, Z-RLRGG-aminoluciferin luminescence, 40 min; inhibition, % at 5 µM; 1.5% of 330,000 active; AID 434973, 2010;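 active means inhibition above about 50% at the single test dose, limit read from the data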;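 further: plate controls were DMSO with enzyme for no effect and no enzyme buffer wells for full effect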
Target sequence (Q9BQF6 706-1050 limits assumed): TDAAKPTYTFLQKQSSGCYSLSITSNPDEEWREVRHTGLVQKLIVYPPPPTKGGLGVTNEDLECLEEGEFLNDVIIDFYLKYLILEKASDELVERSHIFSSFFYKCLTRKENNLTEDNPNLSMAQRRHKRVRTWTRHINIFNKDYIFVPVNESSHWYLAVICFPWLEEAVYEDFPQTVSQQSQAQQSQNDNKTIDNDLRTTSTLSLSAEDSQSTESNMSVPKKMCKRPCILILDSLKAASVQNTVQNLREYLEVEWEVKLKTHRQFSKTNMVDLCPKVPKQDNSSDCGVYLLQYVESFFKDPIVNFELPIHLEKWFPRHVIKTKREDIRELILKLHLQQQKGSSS
SENP8 block-2: SENP8 protease inhibitors, primary screen, biochemical, luminescence. 1.2% of 330,000 active. Sentrin-specific protease 8 (Homo sapiens), Q96LD8. AID 2540, 2010. inhibition, % at 10 µM. purified SENP8, Z-RLRGG-aminoluciferin cleavage; in the data active means inhibition above about 50%
Active calls of the source: *; i = inactive; . = no result shown; + = active, no number; ! = not active in a repeat.

SMILES	HSP90 inh	SENP8 block-1	LGR2 inh	SENP6 inh	SENP7 inh	SENP8 block-2
O=C(c1cccc(F)c1)N1CC2(C1)[C@H](c1ccccc1)[C@@H](CO)N2C(=O)C1CCOCC1	.	.	11	.	.	.
O=C(Nc1ccc(Cl)cc1)N1C[C@@H]2[C@H](c3ccccc31)[C@H](CO)N2C(=O)c1ccccn1	.	.	-30	.	.	.
COc1cc(C2C3=C(COC3=O)Oc3cc4c(cc32)OCO4)cc(OC)c1OC (stereo not drawn)	.	44*	-27	.	.	.
CC(C)(C)NC(=S)N/N=C\c1ccc(-c2ccc([N+](=O)[O-])cc2)o1	2	-7	-22	6	-2	-6
Oc1ccccc1N=Cc1ccc[nH]1	4	41*	.	14	12	8
O=C(C[C@H]1C[C@H]2c3cc(NC(=O)Nc4ccc(C(F)(F)F)cc4)ccc3O[C@H]2[C@H](CO)O1)NCC1CC1	.	.	-16	.	.	.
C=CCN1C(=O)/C(=C/c2ccsc2)SC1=S	2	46*	-23	-9	-8	-15
Cc1cc(Nc2nc(Cl)c(Cl)cc2Cl)n(-c2ccccc2)n1	26*	-6	6	-2	4	2
C/C=C/c1ccccc1OCc1ccc(C(=O)O)o1	6	14	.	-5	-11	-14
CCOCCCNC(=O)/C(C#N)=C/c1ccc(Cl)c([N+](=O)[O-])c1	4	3	90*	-2	-13	-9
COc1ccc(-c2cccc(C(=O)Nc3ccc(C)cc3)c2)cc1	-7	8	.	-3	3	5
CCOC(=O)c1ccc(NC(=O)COc2ccc(CNCCO)cc2OCC)cc1	-2	8	-10	-8	6	5
O=Cc1s/c(=N\S(=O)(=O)c2ccccc2)n(CCCCl)c1Cl	-3	-11	72*	.	.	.
O=C(O/N=C/c1ccc2c(c1)OCO2)c1ccccc1Cl	1	.	.	86*	80*	84*
COc1ccc2nc(C)cc(N/N=C/c3ccc(F)cc3)c2c1	-3	-310	69*	9	-3	-13
CC(=O)N(C1=C(N)C(=O)c2ccccc2C1=O)c1ccccc1	6	62*	8	26	19	24
C[C@@H]1OC(Nc2ccc(N=Nc3ccccc3)cc2)[C@H](O)[C@H](O)[C@H]1O (stereo partly drawn)	-1	40*	.	-1	2	-3
O=C(/C=C/c1ccc(-c2ccccc2[N+](=O)[O-])o1)c1ccccc1	0	2	-24	.	.	.
CN1C=C/C(=C\c2cc[n+](C)c3ccccc23)c2ccccc21	17*	-16	28	.	.	.
O=C1C=CC2(C=C1)O[C@H](Cc1ccccc1)[C@@H](Cc1ccccc1)O2	.	3	98*	.	.	.
CC(C)C#Cc1ccc([C@H]2[C@@H](CO)N3C(=O)CN(C(=O)C4CCCCC4)C[C@@H]23)cc1	.	.	-1	.	.	.
COc1ccc(C=C2CS(=O)(=O)CC(=Cc3ccc(OC)cc3)C2=O)cc1	.	-9	+	.	.	.
CCCCCCCCCC[n+]1cccc2c3ccccc3ccc21	2	-418	76*	.	.	.
Cn1c(=O)c2c(-c3ccccc3)n(-c3ccc(N)cc3)cc2n(C)c1=O	.	60*	4	.	.	.
O=C1c2ccccc2-c2c1nc1c([n+]2[O-])CCCC1	1	42*	.	-1	9	-2
SMILES	HSP90 inh	SENP8 block-1	LGR2 inh	SENP6 inh	SENP7 inh	SENP8 block-2
N#C/C(=C\c1ccc(O)c(O)c1)C(=O)c1ccc(O)c(O)c1	.	11	-1	83*	45	81*
CC(=O)Nc1ccc(-c2nc3ccccc3c(=O)o2)cc1	-1	-112	8	-29	-19	-28
CS(=O)(=O)N1N=C(c2ccc(Br)cc2)CC1c1ccc2c(c1)OCO2 (stereo not drawn)	-1	7	.	-14	43	-3
O=C(C[C@H]1C[C@H]2c3cc(NC(=O)CC4CC4)ccc3O[C@H]2[C@@H](CO)O1)NCC(F)(F)F	.	.	2	.	.	.
CC1(OC(=O)c2ccc(Cl)nc2)C(=O)C=C2C=C(C3CC3)OC=C2C1=O (stereo not drawn)	.	.	.	-1	0	4
O=C(COc1ccccc1[N+](=O)[O-])N/N=C/c1cccc(OC(=O)c2ccc3c(c2)OCO3)c1	6	10	5	71*	77*	42
COCCn1c(C)cc(C(=O)COC(=O)c2ccc3ncsc3c2)c1C	3	6	.	-1	4	-1
N#C/C(=N\Nc1ccc(S(=O)(=O)N2CCc3ccccc32)cc1)C(N)=S	3	41*	10	-20	-6	-7
CC(/C=C/c1ccc(OCc2ccccc2)cc1)=N\O	-5	6	-58	43	70*	33
CN1CCN(C(=O)C[C@@H]2C[C@@H]3c4cc(NC(=O)C5CCOCC5)ccc4O[C@@H]3[C@H](CO)O2)CC1	.	.	-12	.	.	.
CCCNC(=O)N1CC2(C1)[C@@H](c1ccccc1)[C@H](CO)N2Cc1ccc(F)cc1	.	.	-3	.	.	.
CN1CCN(c2ccc(NC(=O)c3ccc(Br)o3)cc2)CC1	-3	5	-17	57*	47	33
C=CC(=O)N1C/C(=C/c2ccccc2)C(=O)/C(=C\c2ccccc2)C1	.	1	100*	.	.	.
CCc1ccc(/C=C/C(=O)C2C(=O)c3ccccc3C2=O)cc1	4	50*	62*	-1	15	-11
O=C1CN(C(=O)c2c(F)cccc2F)C(c2ccccc2)c2cc(Br)ccc2N1 (stereo not drawn)	3	7	7	-5	1	7
C[C@@H]1CN([C@@H](C)CO)C(=O)c2cccc(NC(=O)Nc3ccc(C(F)(F)F)cc3)c2O[C@@H]1CN(C)C(=O)Nc1cccc2ccccc12	.	.	67*	.	.	.
C[C@H](CO)N1C[C@H](C)[C@H](CN(C)S(C)(=O)=O)Oc2c(NC(=O)C3CC3)cccc2C1=O	.	.	2	.	.	.
CO[C@@H]1CN(C)C(=O)c2ccc(NC(=O)NC(C)C)cc2OC[C@H](C)N(Cc2ccccc2)C[C@H]1C	.	.	-4	.	.	.
C[C@@H](O)C#Cc1cnc2c(c1)C(=O)N([C@@H](C)CO)C[C@H](C)[C@@H](CN(C)C(=O)c1ccncc1)O2	.	.	1	.	.	.
Cc1ccc(S(=O)(=O)/N=C2\C=C(NS(=O)(=O)c3ccccc3)C(=O)c3ccccc32)c(C)c1	.	50*	4	.	.	.
O=C1NC2=C(CCc3ccccc32)C(c2ccccc2)N1 (stereo not drawn)	3	-167	-26	95*	73*	87*
C[C@@H]1CCCCO[C@@H](CN(C)Cc2ccc(C(=O)O)cc2)[C@H](C)CN([C@@H](C)CO)C(=O)c2cc(NC(=O)Nc3ccc(F)cc3)ccc2O1	.	.	11	.	.	.
C[C@@H]1CN([C@H](C)CO)S(=O)(=O)c2ccc(C#CC(C)(C)O)cc2O[C@H]1CN(C)C(=O)CC1CC1	.	.	-4	.	.	.

Assay outcomes (PubChem)
